# Laboratory results from PubChem BioAssay.
# Assay: probe aNog binding to arrayed compounds – biochemical, biotinylated probe, 635/667 nm fluorescence, primary screen (AID 1115);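 further: probe is biotinylated aNog protein used at 0.15 µg/mL for 1 h at 4 C; z-score combines 667 nm fluorescence of each spot with its signal to noise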
# Conditions: small-molecule microarray, higher = more signal
row,SMILES,composite z-score
1,COc1cc2c(cc1O)C=[N+](Cc1cccc(OC(F)(F)F)c1)CC2,-0.294
2,CCOC(=O)C=Cc1cc([N+](=O)[O-])ccc1O,-0.377
3,N#Cc1ccc(NN2C(C(O)c3c(F)cccc3Cl)C=CC3C(=O)N(c4ccccc4)C(=O)C32)cc1 (stereo unspecified),1.65
4,O=C1O[C@H](c2ccccc2)[C@H](c2ccccc2)N2[C@H]1[C@@H](C(=O)NC[C@H](O)c1ccccc1)[C@]1(C(=O)Nc3ccccc31)[C@H]2c1ccc(OCCO)cc1,0.0821
5,O=C1c2ccccc2[C@](Cc2ccccc2I)(C(=O)NC2CC2)[C@H](c2ccc(CO)cc2)N1C1CCCCC1,-0.0067
6,CC(C)C[C@@H]1NC(=O)[C@@H]2C[C@H](C(=O)NCCCCCN)[C@H](c3cccc(OCCO)c3)N2C1=O,-0.282
7,CCCCCN1CC=CC23O[C@@H]4/C=C\CCCOC(=O)C4[C@H]2C(=O)N(C(CO)C(C)C)[C@@H]3C1=O (stereo partly specified),-0.158
8,O=C(NCc1ccc(F)cc1)[C@H]1C[C@H]2C(=O)N[C@@H](Cc3ccccc3)C(=O)N2[C@H]1c1ccc(O)cc1,-0.235
9,COCC(=C=CC[C@@H](O)c1ccccc1OCCO)C[C@@H](O)c1cc(Cl)cc(Cl)c1O,-0.0863
10,COCCOC(=O)N1C(=O)[C@@]2(c3cc(C#CC4=CCCCC4)ccc31)[C@H](C(N)=O)[C@H]1C(=O)O[C@H](c3ccccc3)[C@H](c3ccccc3)N1[C@@H]2c1ccc(OCCO)cc1,0.299
11,O=C1OCCC/C=C\[C@H]2OC34C=CCN(Cn5nnc6ccccc65)C(=O)[C@H]3N(CCO)C(=O)[C@@H]4C12 (stereo partly specified),0.235
12,C=CCOC(=O)[C@H]1[C@@H]2C(=O)O[C@@H](c3ccccc3)[C@@H](c3ccccc3)N2[C@@H](c2ccc(OCCOC(=O)[C@@H]3C[C@@H]4C(=O)N5CCC[C@H]5C(=O)N4[C@@H]3c3cccc(OCCO)c3)cc2)[C@]12C(=O)Nc1ccccc12,-0.378
13,CCCCCCC#C[Si](O[C@H](c1ccccc1)c1cn([C@H](CO)Cc2ccccc2)nn1)(C(C)C)C(C)C,-0.443
14,COc1ccc([Si](C)(C)[C@H]2[C@H](CC(=O)N3CCC[C@H]3CO)O[C@@]3(C(=O)N(Cc4cccc(N5C(=O)c6cccc7cccc5c67)c4)c4ccccc43)[C@@H]2C)cc1,1.02
15,CC(C)C[C@@H]1NC(=O)[C@H]2C[C@@H](C(=O)NCCCCCCN(C)C)[C@@H](c3ccc(O)cc3)N2C1=O,-0.284
16,CN1C(=O)C2C=CC(C(O)C3CC=CCC3)N(NC(=O)OC(C)(C)C)C2C1=O (stereo unspecified),0.55
17,O=C1OCCC/C=C\[C@H]2OC34C=CCN(CCN5CCOCC5)C(=O)[C@H]3N(CCCO)C(=O)[C@@H]4C12 (stereo partly specified),-0.23
18,Cc1ccc(S[C@]2(C(=O)NCC(F)(F)F)CC(=O)N(C(C)C)[C@@H]2c2ccc(CO)cc2I)cc1,0.986

row,SMILES,composite z-score
1,CCCCCN1CC=CC23O[C@@H]4/C=C\CCCOC(=O)C4[C@H]2C(=O)N(CCCO)[C@@H]3C1=O (stereo partly specified),-0.244
2,CN(C)C(=O)[C@]1(Cc2ccccc2N=[N+]=[N-])N=C(c2ccc(OCCCO)cc2)O[C@@H]1c1ccccc1,0.973
3,COCCOC(=O)N1C(=O)[C@@]2(c3cc(C#CC4=CCCCC4)ccc31)[C@H](C(=O)Nc1nc3ccccc3s1)[C@H]1C(=O)O[C@H](c3ccccc3)[C@H](c3ccccc3)N1[C@@H]2c1ccccc1OCCO,1.21
4,CN1C(=O)C2C=CC(C(O)c3cccs3)N(Nc3ccccc3)C2C1=O (stereo unspecified),0.0924
5,CCc1oc(CC[C@@H](CO)NC(=O)NCCn2cc(C3(O)CCCCC3)nn2)c(C(=O)OC)c1C(=O)OC,-0.0645
6,C=C[C@H](COC(C)=O)N(C(=O)OC(C)(C)C)S(=O)(=O)c1ccc(Br)cc1,-0.0185
7,C[N+](C)(C)CCCCNC(=O)[C@H]1C[C@H]2C(=O)N[C@@H](Cc3ccccc3)C(=O)N2[C@H]1c1ccc(O)cc1,0.0209
8,CCOC(=O)[C@H]1C/C=C/C[C@H](C(=O)OCC)C(=O)O[C@H]2[C@@H](OC)O[C@H](CO)[C@@H](OC(=O)Nc3cccc(F)c3)[C@@H]2OC1=O,1.93
9,NCCCCCNC(=O)[C@@H]1C[C@@H]2C(=O)N[C@@H](Cc3ccccc3)C(=O)N2[C@@H]1c1cccc(OCCO)c1,0.0256
10,C=CCOC(=O)[C@H]1[C@@H]2C(=O)O[C@@H](c3ccccc3)[C@@H](c3ccccc3)N2[C@@H](c2ccc(OCCOC(=O)[C@@H]3C[C@@H]4C(=O)N[C@@H](CCCCN(C)C)C(=O)N4[C@@H]3c3ccc(O)cc3)cc2)[C@]12C(=O)Nc1ccc(I)cc12,1.18
11,CC(C)C[C@H]1NC(=O)[C@@]23C(=O)N[C@@H](Cc4ccccc4)C2[C@H](C)[C@@]2(C)O[C@H]2C3/C=C/C/C=C\CNC(=O)[C@H](Cc2ccccc2)NC1=O (stereo partly specified),-0.194
12,CCOC(=O)[C@H]1CC=C2CC1C(=O)N1CCC[C@@H]1[C@@H]2O[Si](C)(C)C(C)(C)C (stereo partly specified),0.14
13,COc1ccc([Si](C)(C)[C@H]2[C@H](CC(=O)N3Cc4ccccc4C[C@H]3CO)O[C@@]3(C(=O)N(Cc4ccc(N5CCC5=O)cc4)c4ccccc43)[C@@H]2C)cc1,1.65
14,O=C1C2C=CC(C(O)C(c3ccccc3)c3ccccc3)N(n3cnnc3)C2C(=O)N1Cc1ccccc1 (stereo unspecified),0.976
15,O=C(O)[C@@]1(CCS(=O)(=O)c2ccccc2)COC(c2ccc(OCCCO)cc2)=N1,-0.463
16,C[C@]1(C(=O)NC2CC2)c2ccccc2C(=O)N(Cc2cc(C(F)(F)F)cc(C(F)(F)F)c2)[C@H]1c1ccc(CO)cc1,0.467
17,CCCC[C@@H]1C[C@H]1[C@@H](NC(=O)c1ccco1)c1ccc(C(=O)OC)cc1,-0.261
18,O=C1O[C@H](c2ccccc2)[C@H](c2ccccc2)N2[C@H]1[C@@H](C(=O)Nc1nc3ccccc3s1)[C@]1(C(=O)Nc3ccc(C#CCCO)cc31)[C@H]2c1ccc(OCCO)cc1,1.15
